Assay outcomes deposited in PubChem BioAssay by several laboratories.
Rows were chosen to be rich in hits. Some 3.8% of all compounds tested hit in one or more screens of this group.
TIM10 inh: TIM10 yeast growth inhibition; S. cerevisiae TIM10 strain growth, BacTiter-Glo luminescence, 24 h; inhibition, % at 10 µM; 330,000 tested, 1.4% active; AID 463195;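 active = inhibition of 40% or more at the single tested concentration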;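 note: wild-type TIM10 isogenic control strain grown at permissive 25 °C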
PfHsp90 yeast 2: inhibits growth of yeast expressing Plasmodium falciparum Hsp90. S. cerevisiae expressing PfHsp90, BacTiter-Glo ATP, 48 h; yeast lacking PDR1 and PDR3 efflux regulators. inhibition, % at 9.4 µM. 310,000 tested, 0.32% active. AID 504621;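 active = every replicate shows inhibition above about 80%, whatever the replicate mean, limit read from the data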;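 note: 0% = DMSO neutral controls and 100% = 20 µM radicicol positive controls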
B2AR ag: human beta-2 adrenergic receptor agonism by FAP | 340,000 tested, 0.43% active | response, % (concentration not given with the values) | P07550 | Am2.2-beta2AR cells, FAP receptor internalization, flow cytometry;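 active = response above a set limit, near 3 SD of response in nonfluorescent compounds, cut at about 42% in these data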
Target sequence (P07550 whole entry, looked up): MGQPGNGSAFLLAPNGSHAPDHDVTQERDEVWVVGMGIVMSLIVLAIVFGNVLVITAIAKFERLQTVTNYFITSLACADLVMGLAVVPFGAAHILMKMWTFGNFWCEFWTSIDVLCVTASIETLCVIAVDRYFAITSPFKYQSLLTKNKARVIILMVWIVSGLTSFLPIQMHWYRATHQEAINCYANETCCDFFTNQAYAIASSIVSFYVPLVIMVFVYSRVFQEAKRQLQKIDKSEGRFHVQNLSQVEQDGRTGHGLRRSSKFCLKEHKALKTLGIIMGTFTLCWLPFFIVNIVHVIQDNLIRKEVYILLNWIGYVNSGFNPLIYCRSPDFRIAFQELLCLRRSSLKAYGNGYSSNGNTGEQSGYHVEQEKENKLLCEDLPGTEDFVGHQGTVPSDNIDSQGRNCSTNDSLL
tim23-1 inh: tim23-1 yeast growth inhibition; S. cerevisiae tim23-1 growth, BacTiter-Glo luminescence, 24 h; inhibition, % at 20 µM; 330,000 tested, 1.3% active; AID 463212;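 active = growth inhibition of the mutant yeast at or above 50%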;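 note: temperature-sensitive mutant grown at 25 °C; plate controls were DMSO-treated mutant yeast for no effect and medium wells lacking yeast for full effect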
tim10-1 inh: growth inhibitors of tim10-1 mutant yeast. S. cerevisiae tim10-1 ts strain growth, BacTiter-Glo, 24 h. inhibition, % at 20 µM. 330,000 tested, 2.2% active. AID 463190;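 active = inhibition of at least 40%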;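 note: mutant grown at 25 °C; 0% = DMSO wells with yeast and 100% = wells holding no yeast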
tim10-1 confirm: tim10-1 yeast growth inhibition, confirmed | shares compounds with tim10-1 inh | AID 463213 | S. cerevisiae tim10-1 ts strain growth, BacTiter-Glo, 24 h | 7,400 tested, 56% active | inhibition, % at 20 µM;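 active = inhibition of yeast growth at or above a set limit in either of two repeat tests at 20 µM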;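 note: tim10-1 mutant grown at permissive 25 °C to find synthetic lethal compounds; 0% = DMSO yeast wells and 100% = medium wells without yeast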
TIM10 conf: confirmation of TIM10 yeast growth inhibitors; S. cerevisiae tim10 strain growth, BacTiter-Glo luminescence, 24 h; shares compounds with TIM10 inh; AID 463215; inhibition, % at 10 µM; 4,600 tested, 63% active;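 active = inhibition of yeast growth at or above a set limit in either of two replicates at 10 µM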;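 note: this counterscreen used the strain with wild-type TIM10; 0% = yeast with DMSO and 100% = medium wells lacking yeast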
tim23-1 conf: confirmation of tim23-1 mutant yeast growth inhibitors; shares compounds with tim23-1 inh; inhibition, % at 20 µM; AID 463218; 4,400 tested, 83% active; S. cerevisiae tim23-1 growth, BacTiter-Glo luminescence, 24 h;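 active = inhibition above about 39% in either of two replicate wells at 20 µM, limit read from the data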;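 note: temperature-sensitive tim23-1 mutant grown at 25 °C; 0% = DMSO wells with yeast and 100% = medium wells without yeast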
Starred values were filed as active, the others as inactive; x = no result shown.

SMILES | TIM10 inh | PfHsp90 yeast 2 | B2AR ag | tim23-1 inh | tim10-1 inh | tim10-1 confirm | TIM10 conf | tim23-1 conf
COc1ccccc1CN(Cc1nc2ccccc2c(=O)[nH]1)C(=O)Nc1ccc(C)cc1 | 55* | -11 | -1 | 59* | 43* | 38* | 40* | 51*
COc1cccc(C(=O)Nc2ccc(Cl)c(C(F)(F)F)c2)c1 | 61* | 57 | 0 | 68* | 64* | 57* | 50* | 75*
COCCN(C(=O)COC(=O)C12CC3CC(CC(C3)C1)C2)c1c(N)n(Cc2ccccc2)c(=O)[nH]c1=O | x | x | -8 | x | x | x | x | x
Cc1ccc(/C=C/C(=O)OCC(=O)NCc2cccs2)o1 | 0 | 18 | -1 | 12 | 9 | x | x | x
CCOc1ccc(/C=C/[N+](=O)[O-])c2ccccc12 | 65* | -61 | 78* | 73* | 51* | -9 | 55* | -108
O=C(NC1CC1(c1ccccc1)c1ccccc1)c1ccccc1 (stereo unspecified) | x | -28 | -4 | x | x | x | x | x
COc1ccccc1N1CCN(Cc2cc(Br)c(O)c3ncccc23)CC1 | -9 | -70 | 24 | 68* | 54* | 19 | x | 57*
Cc1ccccc1/C(N)=N/OC(=O)c1cccs1 | 70* | 27 | 0 | 68* | 61* | 50* | -11 | 48*
Cc1ccc(-c2ccc(/C=C/C(=O)c3ccccc3)o2)cc1 | 67* | 8 | 13 | 62* | 62* | 69* | 67* | 78*
CCN(CC)C(=O)Cn1cc(C(=O)C(=O)Nc2ccc3c(c2)OCCO3)c2ccccc21 | -8 | 3 | 0 | 5 | -9 | x | x | x
CC1Sc2ccc(S(=O)(=O)N3CCN(c4ccccc4)CC3)cc2NC1=O (stereo unspecified) | 13 | -22 | -4 | 29 | 26 | x | x | x
Cc1ccc(NC(=O)COC(=O)C2(C)CC2(Cl)Cl)cc1S(=O)(=O)N1CCOCC1 (stereo unspecified) | 6 | x | 6 | 2 | 20 | x | x | x
O=C(CSc1n[nH]c(-c2ccc(Br)cc2)n1)N1CCOCC1 | -2 | x | 6 | -2 | -29 | x | x | x
O=C(N/N=C\c1ccc(O)c([N+](=O)[O-])c1)C1COc2ccccc2O1 (stereo unspecified) | 9 | 0 | 16 | 11 | 5 | x | x | x
Cc1ccnc(Nc2nc(-c3ccccc3)cs2)c1 | 9 | -19 | -2 | 29 | 17 | x | x | x
Cc1ccc(N=C2NC(=O)/C(=C\c3ccsc3)S2)c(C)c1 | 47* | 16 | 6 | 58* | 52* | 30 | -13 | 66*
Cc1nn(-c2ccccc2)c(Cl)c1/C=C(\C#N)C(=O)NC(C)C | 53* | -10 | 4 | 73* | 56* | 72* | 56* | 60*
COc1ccc(Nc2nc(-c3ccccc3O)nc3ccccc23)cc1 | 33 | -35 | 6 | 51* | 46* | 36* | x | 59*
O=[N+]([O-])c1cccc(COc2cccc(CN3CCCCC3)c2)c1 | x | 16 | -3 | x | x | x | x | x
Clc1cccc(/C(Cc2nc3ccccc3[nH]2)=N\Nc2ccccc2)c1 | 65* | 8 | 9 | 59* | 46* | 30 | 5 | 22
Cc1cccnc1Nc1nc(-c2ccc(O)cc2O)cs1 | 31 | -20 | 4 | 88* | 44* | 28 | x | 52*
Cc1ccc(C(=O)CN2C(=O)NC3(CCc4ccccc43)C2=O)s1 (stereo unspecified) | 9 | -5 | -2 | 6 | -21 | x | x | x
O=C(Nc1nnc(S(=O)(=O)N2CCCCCC2)s1)c1ccccc1F | 31 | 1 | 9 | 56* | 47* | 32* | x | 55*
CNc1nc(SCc2ccccc2Cl)nc2c1CCCC2 | 46* | -20 | -9 | 54* | 42* | 43* | 45* | 60*
CCn1c(SCC(=O)N2CCOCC2)nnc1C(C)NC(=O)c1ccccc1 (stereo unspecified) | -9 | -11 | 1 | -3 | 2 | x | x | x
COc1ccc2c(c1)[C@H]1[C@H](CO2)[C@H](c2ccccc2)[C@]2(C)C(=O)Nc3ccc(F)cc3C(=O)N12 | 13 | -12 | 7 | 27 | 17 | x | x | x
COc1cccc2c1OCC([C@@H]1C[C@H]3CN(Cc4cccc(Cl)c4)C(=O)[C@]34CCCN14)=C2 | -1 | -9 | 12 | 21 | 9 | x | x | x
